# In PubChem BioAssay (NCATS):
# Results filed as inconclusive are left out. A number with no mark means an inactive call. Active and inactive are the calls of the source. The call rests on the fitted dose curve.
# Experiment: Cytotoxicity counterscreen for inhibitors of SARS-CoV-2 cell entry (AID 1645845); further: nearly all actives have a fitted effect of over 50% in size
# Conditions: cell viability (SARS-CoV-2 entry assay cells); series mostly up to 57.1 µM; activity change, negative = cytotoxicity: at the top concentration
# From the text: Assay Provider: Wei Zheng, Ph.D.
# National Center for Advancing Translational Sciences, National Institute of Health, Rockville, MD.
# SARS-CoV-2 spike protein, within the viral envelope, mediates viral attachment and infection of host cells. The SARS-CoV-2 spike protein specifically binds to the host receptor ACE2 (Angiotensin-converting enzyme 2). This interaction promotes endocytosis of the viral particle, additional events lead to viral-host cell membrane fusion and release of the viral contents, allowing viral replication.
# While SARS-CoV-2 requires BSL-3 facilities for live virus work, pseudo-typed partices (PP) that incorporate SARS-CoV-2 spike proteins without replication elements could facilitate studies on viral entry mechanisms in a BSL-2 setting. This PP cell entry assay could also enable screening of small molecule compound libraries in BSL-2 setting to identify inhibitors of SARS-CoV-2 cell entry. To eliminate false positive compounds, ATP content cytotoxicity assay was screened in the same cell line.
# SEQUENCE No. (e.g., 1, 2, 3, etc.); […] (e.g., Cells, Incubation, Reagent, etc.); VALUE and DESCRIPTION.
# 1. Cells. Seed 1500 HEK293-ACE2 cells (Expi293F with stable expression of human ACE2) in 2 uL/well media (DMEM, 10% FBS, 1x L-glutamine, 1x Pen/Strep, 1 ug/ml puromycin) in white 1536-well assay plates (Greiner #782073).
# 2. Incubation. Incubate at 37 C with 5% CO2 overnight (~16 h).
# 3. Compounds. Dispense 23 nL/well compounds in DMSO via pin transfer.
# 4. Incubation. Incubate for 1 h at 37C 5% CO2.
# 5. Reagent. Dispense 2 uL/well of media (DMEM, 10% FBS, 1x L-glutamine, 1x Pen/Strep, 1 ug/ml puromycin).
# 6. Incubation. Incubate at for 48h at 37C 5% CO2
# 7. Reagent. Dispense 4 uL/well of ATPLite 1step luminescence assay reagent (PerkinElmer #6016739).
# 8. Incubation. Incubate for 15 min at room temperature.
# 9. Detection. Read luminescence signal (Viewlux plate reader, PerkinElmer). Data was normalized with wells containing cells as 100%, and wells without cells (media only control) as 0%.
# On the % scale 0 is the no-effect control and ±100 the full control effect; potency means the concentration at half of the fitted maximal effect.
SMILES,"activity change, negative = cytotoxicity",Potency,outcome
C=CC(=O)N1CCC[C@H](n2c(=O)n(-c3ccc(Oc4ccccc4)cc3)c3c(N)ncnc32)C1,3.78%,–,–
CN(C)C(=O)c1cc2cnc(Nc3ccc(N4CCNCC4)cn3)nc2n1C1CCCC1,–,inactive,–
C=CC(=O)N[C@H]1CCOC[C@H]1Nc1ncc2cc(-c3c(Cl)c(OC)cc(OC)c3Cl)ccc2n1,–,–,inactive
NC(=O)C1(N2CCCCC2)CCN(CCCN2c3ccccc3CCc3ccccc32)CC1,–,31.6 µM (active),–
CCC1OC(=O)C(C)C(OC2CC(C)(OC)C(O)C(C)O2)C(C)C(OC2OC(C)CC(N(C)C)C2O)C(C)(O)CC(C)C2NC(COCCOC)OC(C2C)C1(C)O (stereo not given),-20.6%,–,–
COc1ncc(-c2ccc3c(Nc4cc(Oc5cc(F)cc(F)c5)cc(C(=O)O)c4)c(S(=O)(=O)NC4CC4)cnc3c2)c(OC)n1,-4.96%,–,–
CCC[C@H](NC(=O)/C(C#N)=C/c1cccc(Br)n1)c1ccccc1,–,20 µM (active),–
CCN(CC)CCNc1ccc(C)c2sc3ccccc3c(=O)c12,–,28.2 µM (active),–
CNc1nc(-c2ccc3c(N)n[nH]c3c2)cc(N2C[C@@H](C(=O)NC3CCCCC3)CC[C@H]2C)n1,0.975%,–,–
C=CCN(/C=C1\C(=O)O[C@@H](COC)[C@]2(C)C1=C(O)C(=O)C1=C2[C@@H](OC(C)=O)C[C@]2(C)C(=O)CC[C@H]12)CC=C,-5.32%,–,–
Cc1c(CN2CCN(C(=O)[C@H](C)O)CC2)sc2c(N3CCOCC3)nc(-c3cnc(N)nc3)nc12,-13.8%,–,–
FC(F)(F)c1ccc(CNc2ccc(Cc3c[nH]c4ncc(Cl)cc34)cn2)cn1,-5.07%,–,–
CCCN(CC)C(CC)C(=O)Nc1c(C)cccc1C (stereo not given),–,–,inactive
OB1OCc2cc(F)ccc21,–,–,inactive
Cc1cc(O)c(-c2ccc([C@@H](C)CN)cc2)c2c1[nH]c(=O)c1sccc12,4.09%,–,–
COc1ccc2c(c1)C(c1ccc(F)cc1)=C(CN1CCCC1)CO2,–,–,inactive
C[C@@H]1CC(=O)Nc2cccc(-c3ccc4c(c3)c(-c3cnn(C)c3)nn4C)c2N1,2.23%,–,–
Cn1nccc1Nc1nccc(-c2cc3c(s2)C(C)(C)N(CCN2CCOCC2)C3=O)n1,–,–,inactive
O=C(NC[C@H](O)CN1CCc2ccccc2C1)c1ccnc(NC2CCC2)c1,–,–,inactive
CCCC(=O)O[C@]1(C(=O)COC(C)=O)CC[C@H]2C3C[C@H](F)C4=CC(=O)C=C[C@]4(C)[C@@]3(F)[C@@H](O)C[C@@]21C (stereo not given in full),–,–,inactive

SMILES,"activity change, negative = cytotoxicity",Potency,outcome
Cc1sc2c(c1C)C(c1ccc(Cl)cc1)=NC(CC(N)=O)c1nnc(C)n1-2 (stereo not given),1.1%,–,–
CCC(=O)NC[C@H](Cc1ccc(OCCc2nc(-c3ccccc3)oc2C)cc1)N/C(C)=C\C(=O)c1ccc(C(F)(F)F)cc1,–,–,inactive
COc1cccc(OCCCN)c1-c1cc(Nc2cnc(C#N)cn2)n[nH]1,-1.77%,–,–
CN1C(=O)c2sccc2N(C)c2nc(Nc3ccc(S(N)(=O)=O)cc3)ncc21,-18.7%,–,–
Cc1[nH]cnc1C[C@H]1CCc2c(C)c3ccccc3n2C1=O,-0.499%,–,–
CC1(C)S[C@@H]2[C@H](NC(=O)C(C(=O)O)c3ccsc3)C(=O)N2[C@H]1C(=O)O (stereo not given in full),0.746%,–,–
C=Cc1cc(O)cc2nc(-c3ccc(O)c(F)c3)oc12,-23.8%,–,–
NC[C@@H]1CC[C@@H](N)[C@@H](O[C@H]2[C@H](O)[C@@H](O[C@H]3O[C@H](CO)[C@@H](O)[C@H](N)[C@H]3O)[C@H](N)C[C@@H]2N)O1,-11.2% [at 27.1 µM],–,–
CNC(=O)c1c(I)c(C(=O)NCC(=O)Nc2c(I)c(C(=O)O)c(I)c(C(=O)NCCO)c2I)c(I)c(N(C)C(C)=O)c1I,4.04%,–,–
Cc1cc(C)c(CNC(=O)c2cc(-c3ccc(N4CCN(C)CC4)nc3)cc3c2c(C)cn3C(C)C)c(=O)[nH]1,–,inactive,–
CNC[C@@H]1CC[C@@H](N)[C@@H](O[C@H]2[C@H](O)[C@@H](O[C@H]3OC[C@](C)(O)[C@H](NC)[C@H]3O)[C@H](N)C[C@@H]2N)O1,–,–,inactive
Cc1cc(N2CCN([C@@H]3CN[C@H](C(=O)N4CCSC4)C3)CC2)n(-c2ccccc2)n1,–,–,inactive
CCCCCCCCCCCCCCCCCCCCCC(=O)Nc1ccn([C@@H]2O[C@H](CO)[C@@H](O)[C@@H]2O)c(=O)n1,-11.2% [at 27.1 µM],–,–
CNC(=O)c1ccc2c(C(=Nc3cccc(CN(C)C)c3)c3ccccc3)c(O)[nH]c2c1,-15.4%,–,–
CCC(=O)Oc1ccc2c(c1)CC[C@@H]1[C@H]2CC[C@]2(C)[C@@H](OC(=O)CC)CC[C@@H]12,-16.4%,–,–
O=c1c(-c2ccc(O)cc2)coc2c([C@@H]3O[C@H](CO)[C@@H](O)[C@H](O)[C@H]3O)c(O)ccc12,-3.16%,–,–
COc1ccc(C(=O)C2CCN(CC(=O)N(Cc3nc4c(c(=O)[nH]3)COCC4)CC3CC3)CC2)cc1,–,–,inactive
CN1CCc2nc(C(=O)N[C@@H]3C[C@@H](C(=O)N(C)C)CC[C@@H]3NC(=O)C(=O)Nc3ccc(Cl)cn3)sc2C1,–,–,inactive
O=C(OCCN(CCO)CCO)c1ccccc1O,–,–,inactive
Cc1nc(C)c(CN2CCN(C(c3ccc(F)cc3)c3ccc(F)cc3)CC2)nc1C,–,–,inactive
